KDM5B inhibitor – inhibitors of human KDM5B histone demethylase. Q9UGL1. KDM5B demethylase, FDH-coupled NADH fluorescence (FDH is formaldehyde dehydrogenase). 2.6% of 220,000 active. Potency, µM (doses to about 57.7 µM), actives largely listed as inhibitors; active = well fitted inhibition curve with a large enough effect; note: nearly all actives have a fitted effect of over 70% in size
Target sequence (Q9UGL1 whole entry, looked up): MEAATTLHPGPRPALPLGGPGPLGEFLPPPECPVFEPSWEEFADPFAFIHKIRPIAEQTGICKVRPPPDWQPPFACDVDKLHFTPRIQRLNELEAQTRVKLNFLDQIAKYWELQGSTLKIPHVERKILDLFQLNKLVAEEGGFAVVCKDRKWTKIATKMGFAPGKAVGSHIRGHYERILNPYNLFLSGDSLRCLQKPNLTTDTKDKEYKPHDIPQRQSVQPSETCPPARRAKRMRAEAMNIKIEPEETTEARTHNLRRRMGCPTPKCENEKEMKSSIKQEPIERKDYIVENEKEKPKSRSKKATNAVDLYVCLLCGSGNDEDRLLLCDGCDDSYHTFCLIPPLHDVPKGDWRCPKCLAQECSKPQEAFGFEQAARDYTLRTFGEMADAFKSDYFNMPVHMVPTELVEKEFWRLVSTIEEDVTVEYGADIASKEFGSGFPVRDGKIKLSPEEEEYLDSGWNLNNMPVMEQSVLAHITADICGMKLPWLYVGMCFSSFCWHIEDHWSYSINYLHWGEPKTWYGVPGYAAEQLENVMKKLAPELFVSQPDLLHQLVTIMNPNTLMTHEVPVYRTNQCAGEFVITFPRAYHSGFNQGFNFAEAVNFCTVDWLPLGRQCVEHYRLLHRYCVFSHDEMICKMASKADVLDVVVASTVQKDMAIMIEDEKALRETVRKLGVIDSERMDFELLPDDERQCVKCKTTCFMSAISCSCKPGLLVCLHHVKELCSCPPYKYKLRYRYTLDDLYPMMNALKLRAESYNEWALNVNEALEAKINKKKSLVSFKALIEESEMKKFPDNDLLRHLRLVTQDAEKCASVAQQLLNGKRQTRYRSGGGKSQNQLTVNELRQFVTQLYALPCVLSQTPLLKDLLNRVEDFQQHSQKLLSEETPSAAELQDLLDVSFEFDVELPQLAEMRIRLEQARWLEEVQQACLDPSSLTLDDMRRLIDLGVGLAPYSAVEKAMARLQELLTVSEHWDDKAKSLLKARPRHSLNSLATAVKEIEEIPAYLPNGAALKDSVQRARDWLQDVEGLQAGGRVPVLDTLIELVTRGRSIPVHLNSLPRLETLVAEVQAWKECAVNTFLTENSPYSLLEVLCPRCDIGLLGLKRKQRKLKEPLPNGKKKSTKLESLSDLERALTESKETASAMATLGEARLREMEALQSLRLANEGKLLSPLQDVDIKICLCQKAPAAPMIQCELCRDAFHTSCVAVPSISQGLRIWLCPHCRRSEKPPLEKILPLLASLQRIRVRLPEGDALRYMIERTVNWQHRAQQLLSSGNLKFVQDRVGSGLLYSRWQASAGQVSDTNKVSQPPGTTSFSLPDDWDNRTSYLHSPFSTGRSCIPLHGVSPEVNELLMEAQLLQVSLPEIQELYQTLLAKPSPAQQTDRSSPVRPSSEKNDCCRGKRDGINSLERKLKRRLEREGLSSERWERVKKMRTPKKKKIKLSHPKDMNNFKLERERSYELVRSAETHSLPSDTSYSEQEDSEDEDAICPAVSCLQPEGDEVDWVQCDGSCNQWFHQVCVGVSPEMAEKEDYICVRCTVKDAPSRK
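Here, H3K4me3 peptide (12.5 µM in substrate mix) is demethylated by KDM5BΔAP, 200 nM final, after 10 min compound exposure. Formaldehyde product is coupled through FDH (0.25 U/mL in mix) to NADH fluorescence; 30-min ΔRFU feeds dose-response curves.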
A number is an active result; - = inactive; ! = a repeat was not active. This excerpt belongs to a sample that is enriched for hits.

SMILES	KDM5B inhibitor
CCc1nc2nc(-c3cccc(OC)c3)cc(=O)n2[nH]1	-
CCOc1ccccc1C(=O)Nc1ccc(OCC)c2ncccc12	-
c1ccc2c(-c3csc(NC4CC4)n3)c[nH]c2c1	-
c1coc(-c2nc3ccncc3[nH]2)c1	32µM!
COc1ccc(-c2nc3c(s2)CN(C(C(=O)O)c2c[nH]c4cc(Cl)ccc24)CC3)cc1 (configuration not stated)	-
COc1ccc(C(=O)N2CCCN(c3cc(-c4ccc(OC)cc4)[nH]n3)CC2)cc1	-
COc1ccc(C(=O)N2CCCC3(CN[S+](=O)([O-])c4ccccc4N3)C2)cc1 (configuration not stated)	-
O=C(Cc1ccsc1)N1CCC(Nc2cccnc2)C1 (configuration not stated)	-
CN(Cc1ccccc1)Cc1cc(C[C@@H]2CC[C@H](O)[C@@H](CNCc3ccccc3)O2)no1	-
CCn1nc(C(=O)N(C)C2CCCc3ccccc32)c2ccccc2c1=O (configuration not stated)	-
COc1ccc([C@@H](NC(=O)c2sc(C)nc2C)C2CC(O)C2)cn1 (some centres not stated)	-
Cc1nn2c(c1-c1ccccc1Oc1ccccc1)N(Cc1ccccc1O)CCC2	28.2µM
CN(C)C[C@@H]1CN(c2ncccn2)C[C@H]1NC(=O)c1ccncn1	32µM
Cc1ccc(C2c3c(-c4cc(C)cc(C)c4O)n[nH]c3C(=O)N2CCCO)cc1 (configuration not stated)	-
CC(=O)Oc1ccc2c(C)c(CC(=O)NCCc3ccccc3F)c(=O)oc2c1OC(C)=O	-
c1cn(-c2ccc(-c3cscn3)cc2)c(-c2cc3n(n2)CCCNC3)n1	-
CCN(CC)c1ccc(NC(=O)c2cc3cc(F)ccc3[nH]2)cc1	-
CC(C)CCC(=O)N1CCCC(CN2CCN(c3ccccn3)CC2)C1 (configuration not stated)	-
NC(=O)c1ccsc1NS(=O)(=O)c1ccc([N+](=O)[O-])cc1	-
COc1ccc(C(CC(=O)NCc2cccnc2)Sc2n[nH]c(-c3ccc(F)cc3)n2)cc1 (configuration not stated)	-
Cc1ccc(SC(C)C(=O)c2ccccc2)cc1 (configuration not stated)	-
CN(Cc1cccc(Cl)c1Cl)C(=O)CCc1c[nH]c2ccccc12	-
CCN(CC)C(=S)Nc1ccccc1Cl	-
O=C(NCCNCc1c[nH]c2ccccc12)c1ccc(F)cc1	-
CSc1ccc(Nc2ncncc2-c2nc(-c3ccccc3)no2)cc1	-
SMILES	KDM5B inhibitor
O=C(c1ccc(F)cc1)N1Cc2[nH]cnc2C[C@H]1c1nc(-c2ccc(Cl)cc2)no1	-
COc1ccc(-c2nc(C3CC3)nc3c2CCN(Cc2ccc(C(F)(F)F)cc2)CC3)cc1	50µM
COCCOc1ncccc1-c1noc([C@@H]2CCCN2Cc2ccc(S(C)(=O)=O)cc2)n1	-
O=C(Nc1oc2ccccc2c(=O)c1-c1ccc(F)cc1)c1ccc([N+](=O)[O-])cc1	-
COCCNc1ncccc1-c1noc([C@@H]2CCCN2Cc2ccccn2)n1	32µM
CN(C)/C=C\C(=O)c1ccc(F)cc1	-
O=S(=O)(c1ccc(Br)cc1Cl)N1CCNCC1	-
O=C(Nc1ncn[nH]1)C1CC(=O)N(c2ccccc2)C1 (configuration not stated)	-
O=C(Cc1cccc(Cl)c1)NCC1COc2ncncc2C(=O)N1CC1CC1 (configuration not stated)	-
CCCCc1ccc(NC(=S)NCCCOC(C)C)cc1	-
O=C1CC(c2ccccc2)N(C(=O)CNC(=O)c2c[nH]c3ccccc23)CCCCCN1 (configuration not stated)	28µM
O=C(Nc1ccc(Cl)cc1)[C@@H]1COCC(=O)N1Cc1ccc(F)cc1	-
CNC(=O)[C@@H]1CN(C(=O)CC2CCCC2)C[C@H]1COC	-
CC(=O)Nc1ccc(SC(C)C(=O)c2ccc3c(c2)CCC3)cc1 (configuration not stated)	-
COC(=O)c1c(NC(C)=O)c2cc(NC3CCN(C(C)=O)CC3)cnc2n1CC1CCCO1 (configuration not stated)	20µM
Cc1ccc(C)c(NC(=O)CN2CCC(C(=O)N3CCCC3)CC2)c1	-
COc1ccc(Cl)cc1NC(=O)Cn1ncc2ccc(OC)c(OC)c2c1=O	-
Cc1nc(N)sc1Cc1ccccc1	-
Cc1cccc2[nH]c(CNC(=O)C3CCC(=O)N(CC4CCCCC4)C3)nc12 (configuration not stated)	-
Cc1ccc(-c2cc(C(=O)NCc3c(C)cc(C)[nH]c3=O)c3c(c2)N(C(C)C)CCO3)cc1	25µM
c1cn(-c2ccc(Oc3nn[nH]n3)cc2)c(-c2cc3n(n2)CCNC3)n1	18µM
O=C(NCCNC(=O)c1cc2ccccc2[nH]1)C(=O)NCc1ccccc1	-
Cc1ccc2oc(C(=O)N[C@H]3COC[C@H]3Cc3cc(C)no3)c(C)c2c1	16µM
CCCc1noc(-c2ccn3c(CNC(=O)c4ccc5[nH]ccc5c4)nnc3c2)n1	-
O=C(c1ccc(C(F)(F)F)cc1)N1CCN(c2nc3ncccc3o2)CC1	-
N#Cc1ccccc1CN1CCCC1	-
Cc1noc(-c2cn(C3CCN(C(=O)c4ccc(F)c(Cl)c4)CC3)nn2)n1	-
COc1ccc(Cl)cc1-c1ccc2c(c1)C(=O)N1CCN(C(=O)c3cnccn3)C[C@H]1C(=O)N2	-
COc1ccc(CNC(=O)c2cc(-c3ccc(F)cc3)cc3ncn(C)c23)cc1OC	-

Source: PubChem BioAssay
